Results filed as inconclusive are left out. Entries that show only a call come without a potency. The source made the active and inactive calls. The call rests on the fitted dose curve; in most records, active means well fitted cell-killing curve with a large enough effect in the repeat runs; inconclusive means weak or mixed curves, or effect the other way; inactive means flat fitted curve, though single readings scatter.
Test: qHTS RealTime-Glo MT Cell Viability Assay in HEK293 cells - 0 hour (AID 1224880); further: top concentration of the series differs between compounds; nearly all actives have a fitted effect of over 45% in size
Conditions: RealTime-Glo luminescence; series mostly up to 76.8 µM
Excerpt: U.S. Tox21 Program National Center for Advancing Translational Sciences [NCATS] NIH Chemical Genomics Center [NCGC] U.S. Environmental Protection Agency [EPA] National Institutes of Environmental Health Sciences [NIEHS] National Toxicology Program [NTP] U.S. Food and Drug Administration [FDA] Tox21 Assay Overview: Measure of cell viability is critical in the cell-base assay. Analysis of cell viability is necessary for the characterization of cell responses to cytotoxic drugs and environmental stress. A RealTime-Glo MT Cell Viability Assay to monitor cell viability in real time of continues cell culture during 40 hours of compound treatment was used to screen Tox21 10K library compounds in Hek293 cells. The RealTime-Glo MT Cell Viability Assay is a nonlytic, homogeneous, bioluminescent method to measure cell viability in real time using a simple, plate-based method. The assay involves adding NanoLuc luciferase and a cell-permeant prosubstrate to cells in culture. Viable cells reduce the proprietary prosubstrate to generate a substrate for NanoLuc luciferase. This substrate diffuses from cells into the surrounding culture medium, where it is rapidly used by the NanoLuc Enzyme to produce a luminescent signal. The signal correlates with the number of viable cells, making the assay well suited for cytotoxicity studies.
Tox21 Assay Protocol Summary: The mixture of Hek293 cell suspension and reagents were dispensed at 600cells/6 ul/well in 1536-well tissue culture treated black solid bottom plates using a Multidrop dispenser. After the assay plates were incubated at a 37 C/5% CO2 incubator for 5 hours, 23 nL of compounds dissolved in DMSO, positive and negative controls was transferred to the assay plate by a pintool work station. The plates were incubated at 37 C for 40 hours. The luminescence intensity were measured at 0h, 8h, 16h, 24h, 32h and 40h time points using ViewLux plate reader during compound treatment.

Structure (SMILES) | Potency | activity change, negative = cytotoxicity
O=C(O)c1cc(Cl)cc([N+](=O)[O-])c1Cl | inactive | –
CC(CO)c1ccccc1 (stereo not given) | inactive | –
C#CC(C)N(C)C(=O)Nc1ccc(Cl)cc1 (stereo not given) | inactive | –
c1ccc2nccnc2c1 | inactive | –
CCOC(=O)c1ncn2c1CN(C)C(=O)c1cc(F)ccc1-2 | inactive | –
COc1ccc2nc(SCc3ncc(C)c(OC)c3C)[nH]c2c1 | inactive | –
BrCc1cccc(Oc2ccccc2)c1 | inactive | –
CCCCCCN | inactive | –
CC1=CCC(C(C)C)=CC1 | inactive | –
CC(N)C(=O)OC(C)(C)Cc1ccc(Cl)cc1 (stereo not given) | inactive | –
CN=C(NC#N)Nc1ccc(C2=NNC(=O)CC2C)cc1 (stereo not given) | inactive | –
CCCCCCCCOS(=O)(=O)O | inactive | –
O=C(O)Cc1ccc(Cl)cc1Cl | inactive | –
COc1ccc(S(=O)(=O)N2c3ccc(Cl)cc3[C@@](O)(c3ccccc3Cl)[C@H]2C(=O)N2CCC[C@@H]2C(N)=O)cc1OC | inactive | –
CCCCCCCCC(=O)Cl | inactive | –
CC1(CO)CN(c2ccccc2)NC1=O (stereo not given) | inactive | –
CCN(C)C(=O)Oc1cccc([C@H](C)N(C)C)c1 | inactive | –
CC(C)CC(C)CC(C)CC(C)COC(=O)c1ccccc1C(=O)OCC(C)CC(C)CC(C)CC(C)C (stereo not given) | inactive | –
NNc1nnc(NN)c2ccccc12 | inactive | –
Cc1ccsc1/C=C/C1=NCCCN1C | inactive | –

Structure (SMILES) | Potency | activity change, negative = cytotoxicity
O=C1c2cccc3c2[C@H](CCC3)CN1[C@@H]1CN2CCC1CC2 | inactive | –
CC(=O)N[C@@H](CCC(=O)O)C(=O)O | inactive | –
C=C(C)C(=O)OCCOP(=O)(O)OCCOC(=O)C(=C)C | inactive | –
CCCOC(OCCC)OCCC | inactive | –
COc1ccc2c(c1OC)C(=O)O[C@@H]2[C@H]1c2c(cc3c(c2OC)OCO3)CCN1C | inactive | –
O=C1CC(c2ccc(Cl)cc2)CC(=O)N1 | inactive | –
CC(=O)Nc1ccc(S(=O)(=O)Cl)cc1 | inactive | –
Cc1nc2n(c(=O)c1CCN1CCC(c3noc4cc(F)ccc34)CC1)CCC[C@H]2O | – | 7.51% [at 15.8 µM] (inactive)
CCOC(=O)c1ccc(OC(=O)CCCCCN=C(N)N)cc1 | inactive | –
Nc1ccc(S(=O)(=O)Nc2ccc(Cl)nn2)cc1 | inactive | –
CC1=C(C(=O)O)N2C(=O)[C@@H](NC(=O)[C@H](N)c3ccc(O)cc3)[C@H]2SC1 | inactive | –
O=S(O)(O)=S | – | 1.11% [at 6.97 µM] (inactive)
CC(C(=O)O)c1ccc2c(c1)CC(=O)c1ccccc1S2 (stereo not given) | inactive | –
Nc1cccc(O)c1 | inactive | –
CCC(C=O)CC | inactive | –
CN1CCN(CC(=O)N2c3ccccc3C(=O)Nc3cccnc32)CC1 | – | 7.23% [at 6.97 µM] (inactive)
Cc1cccc(C)c1OCC(C)N (stereo not given) | inactive | –
O=C(Nc1ccc(Cl)c(Cl)c1)C1CC1 | inactive | –
CCCCC(CC)COCCO (stereo not given) | inactive | –
CC(C)=O | inactive | –

— PubChem BioAssay (Tox21)
